Laboratory results: PubChem BioAssay AID651791 (National Center for Advancing Translational Sciences (NCATS), 2012)
Records with an inconclusive call do not appear. Calls of active or inactive are those of the source. Calls come from the whole dose curve; as a rule, active = well fitted inhibition curve with a large enough effect; inconclusive = small, poorly fitted or top-dose-only effect; inactive = no such curve, though single readings can be large or run the other way.

assay: InCell qHTS Assay for Inhibitors of the mTORC1 Signaling Pathway in MEF (Tsc2-/-, p53-/-) Cells: Hit Validation; conditions: phospho-rpS6 immunofluorescence, 24 h; activity change, negative = inhibition: at 38.3 µM (top of the series);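 note: phospho-S6 Ser235/236 signal normalized to propidium iodide cell count per well; nearly all actives have a fitted effect of over 75% in size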
Potency is the fitted concentration of half-maximal effect.

Activity change, negative = inhibition, -28.2%:
CCCCN1C(=O)C(O)(CC(=O)c2ccc(C(C)(C)C)cc2)c2ccccc21 (configuration not stated)

Activity change, negative = inhibition, -6.75%:
COCc1oc2ccc(NS(=O)(=O)c3ccc(C)cc3)cc2c1C(=O)OC

Activity change, negative = inhibition, -100%:
COc1ccc(OC)c(C(=O)CC2(O)C(=O)N(Cc3ccccc3C)c3ccccc32)c1 (configuration not stated), Cc1nn(C(C)C(=O)NC2CCCCC2)c(=O)c2c1sc1ccccc12 (configuration not stated), Cc1ccc(-c2noc(CCC(=O)N(C)c3ccccc3F)n2)cc1, COc1ccc(-n2ncc3c(NCCCOC(C)C)ncnc32)cc1, COc1ccccc1N1CCN(C(=O)c2cnc(N3CCCCC3)c3ccccc23)CC1, CN(C)c1ccc(-c2nc3ccccn3c2Nc2ccc3c(c2)OCCO3)cc1, CCOC(=O)c1ccc(-c2ccc(/C=C(\C#N)c3nc4ccc(C)cc4[nH]3)o2)cc1, COc1ccc(NC(=O)CSc2nc3ccccc3n2Cc2cccc(OC)c2)cc1, Cc1cccc(CSCCNC(=O)CN(c2ccccc2)S(=O)(=O)N(C)C)c1, Cc1cc(OCC(=O)NCC2(N3CCN(C)CC3)CCCCC2)cc(C)c1Cl, CCOC(=O)c1sc2ccccc2c1S(=O)(=O)Nc1ccc(CC)cc1, Cc1cccc(-n2ncc3c(Nc4c(C)cc(C)cc4C)ncnc32)c1, Cc1cccc(OCC(=O)Nc2ccc3c(c2)N(C)C(=O)c2ccccc2S3)c1, COC(=O)c1ccc(Nc2nnc(-c3ccc(C)c(S(=O)(=O)N4CCN(C)CC4)c3)c3ccccc23)cc1, CCCSc1ncc(Cl)c(C(=O)Nc2ccc(S(=O)(=O)N3CCCCC3C)cc2)n1 (configuration not stated), O=C(Cn1c(=O)c2cccn2c2ccccc21)NCc1ccccc1F, COc1ccc(NC(=O)CSc2c3c(nc4ccccc24)CCC3)c(OC)c1, CCc1ccc(OCC(=O)Nc2ccc3oc(-c4ccc(OC)cc4)nc3c2)cc1, CCOC(=O)c1[nH]c2ccccc2c1NC(=O)c1ccccc1OCC, CCC(C)Sc1oc(-c2ccco2)nc1S(=O)(=O)c1ccc(C)cc1 (configuration not stated), Cc1nn(CCCC(=O)NCc2cccc(Cl)c2)c(=O)c2c1sc1ccccc12, COc1ccc(/C=C/C(=O)Nc2ccc3nc(N4CCC(C)CC4)cc(C)c3c2)cc1OC, CC(C)N(C(=O)CSc1nc2ccc(Cl)cc2[nH]1)c1ccccc1, Cc1ccc(S(=O)(=O)c2nc(-c3ccco3)oc2SC(C)c2ccccc2)cc1 (configuration not stated), CCOC(=O)c1c(C)[nH]c(CCC(=O)Nc2cc(C)ccc2OC)c1C, CCCC1=Nc2cc(C(=O)NCCOC)ccc2Sc2ccccc21, CCCC1=Nc2cc(C(=O)NC3CCCC3)ccc2Sc2ccc(C)cc21, CCCN1CCN(c2ncnc3sc(C(=O)Nc4ccc(OC(F)(F)F)cc4)c(C)c23)CC1, O=C(CCCn1ccc2cc(S(=O)(=O)N3CCCC3)ccc21)NCc1ccc(Cl)cc1, CC1CCCCN1c1nnc(NC(=O)Nc2ccccc2F)s1 (configuration not stated)

Activity change, negative = inhibition, -9.58%:
CC(=O)Nc1cccc(NC(=O)C(=O)NCCc2sc(-c3ccccc3)nc2C)c1

Activity change, negative = inhibition, -16.4%:
COc1cc(Nc2nc(SCC(=O)c3ccc(Cl)c(Cl)c3)nc3ccccc23)cc(OC)c1

Potency, active:
CCCCS(=O)(=O)c1oc(-c2ccc(F)cc2)nc1S(=O)(=O)c1ccc(C)cc1 5.85 µM, Cc1cccc(NC(=O)c2nc(S(C)(=O)=O)ncc2Cl)c1 5.21 µM, CC(=O)C1=C(c2ccc(Cl)c(Cl)c2)N(C(C)=O)n2c(C)nnc2S1 7.36 µM
